Results on 69 compounds are retold here after article PMC4552634, “A New Set of Chemical Starting Points with Plasmodium falciparum Transmission-Blocking Potential for Antimalarial Drug Discovery” (PLoS ONE, 2015).

Among all 13,000 compounds or so, about 3,200 (25%) showed an effect of 50% or more. The list shows a part of the results.

This test has as its system P. falciparum stage V gametocytes. The arrangement: BacTiter-Glo ATP luminescence viability of purified stage V gametocytes in 384-well plates, per cent inhibition versus DMSO. Particulars: 48 h, 5 µM; inhibitor.
One may read the % Inhibition as the relative decrease from the control value, in per cent. In the case of `Cn1c(=O)c(-c2c(Cl)cccc2Cl)cc2cnc(Nc3ccc(N4CCOCC4)cc3)nc21` [TCMDC-137156], the “% Inhibition” value was -23.94%.
The value for `Cc1cc(OCCCn2ccnc2)ccc1-c1csc(NC(N)=NCc2ccccc2)n1` [TCMDC-138931] was 31.69%; that for `O=C(O)C1CC(=O)N(c2ccc(Cl)cc2)C1` (stereo not drawn) [TCMDC-125862] was 2.166%.
As for `O=C(c1cncc(-c2ccccc2)c1)N(Cc1cncn1Cc1ccccc1F)CC1CC1` [TCMDC-132464], the “% Inhibition” value is 14.15%.
`N#Cc1cccc(NC(=O)Nc2cccc(-c3cccc(-c4nc5ccc(F)cc5[nH]4)c3)c2)c1` [TCMDC-133197]: the “% Inhibition” value came to -38%.
`Clc1cc2c(Nc3ccc(Oc4ccccc4)cc3)ccnc2cc1-c1ccc(CNCCN2CCOCC2)o1` [TCMDC-138464]: the “% Inhibition” value is given as 21.03%.
With `OC(CNc1ccnc(Nc2ccc(Cl)cc2)n1)c1cccc(C(F)(F)F)c1` (stereo not drawn) [TCMDC-136587], the “% Inhibition” value came out at 30.58%.
As for `CCc1c(C)nc(-n2nc(C)cc2NC(=O)CCc2ccccc2)[nH]c1=O` [TCMDC-124934], the “% Inhibition” value was -11.5%.
With `COc1cc(NC(=O)Nc2cccc3ccccc23)c(OC)cc1Cl` [TCMDC-123751], the “% Inhibition” value is recorded as 9.254%.
Then `Cc1ccc(-n2c(Cc3cccc4ccccc34)nnc2SCCC#N)c(C)c1` [TCMDC-123560], with -0.8399%; and `CCc1c(CCNCCCCCCNCCc2ccc(Br)cc2)ccc(OC)c1OC` [TCMDC-132045], with 110%; and `CCn1c(C)cc(C=C2SC(=Nc3ccccc3)NC2=O)c1C` [TCMDC-124456], with -43.68%.
As for `O=C(Nc1ccc(Cl)cc1)N[C@H]1CCN(Cc2ccc(OCCCN3CCCCC3)cc2)C1` [TCMDC-141787], the “% Inhibition” value is listed as 90.53%.
Take `FC(F)(F)c1ccc2c(C=Cc3ccncc3)c[nH]c2c1` [TCMDC-137257]: the “% Inhibition” value is 12.06%.
For `Oc1cc2c(cc1CN1CCN(Cc3ccc(Cl)s3)CC1)CCC2` [TCMDC-124882], the “% Inhibition” value is listed as -46.75%.
The value for `COc1ccc(NCCCNc2ccnc3ccccc23)cc1` [TCMDC-139253] was -97.14%.
With `COc1ccc(-n2cc(C(=O)c3cc(Br)ccc3O)cc(C#N)c2=O)cc1Cl` [TCMDC-124524], the “% Inhibition” value is given as 13.45%.
With `O=C(c1cc2cccc([N+](=O)[O-])c2[nH]1)N1CCC(CCN2CCC(c3c[nH]c4ccccc34)CC2)CC1` [TCMDC-139880], the “% Inhibition” value was determined as 92.61%.
As for `COc1cccc(C(=O)NCc2n[nH]c(=S)n2-c2ccc(Cl)c(Cl)c2)c1` [TCMDC-123816], the “% Inhibition” value was found to be 81.2%.
Take `O=c1cc(NCCCNCc2[nH]c3cc(Cl)cc(Cl)c3c2Cn2cccn2)[nH]c2ccccc12` [TCMDC-140152]: the “% Inhibition” value was -2.677%.
The value for `CC(C)(CNC(=O)C1CCN(CCOc2ccc(Cl)cc2)CC1)c1nc(-c2ccc(Cl)c(O)c2)c(-c2ccncc2)[nH]1` [TCMDC-141124] was -30.29%.
As to `O=C(NC1CCN(Cc2ccccc2)CC1)c1cc(C(=O)NC2CCN(Cc3ccccc3)CC2)cc(C(=O)NC2CCN(Cc3ccccc3)CC2)c1` [TCMDC-124568], the “% Inhibition” value is reported as 67.11%.
On to `CCOc1c(OC)ccc2c1CCN(CCN1CCC(CNC(=O)c3ccc(-c4ccc(C#N)cc4)cc3)CC1)C2` [TCMDC-138848], for which the “% Inhibition” value was -12.76%.
Consider `CC(C)CNCc1cccc(-c2ccccc2CN(C(=O)NCCc2ccccc2)C2CCN(Cc3ccccc3)CC2)c1` [TCMDC-140608], for which the “% Inhibition” value is listed as 89.6%.
On to `CCCC(C)c1cnc2nc(N)nc(N)c2c1C` (stereo not drawn) [TCMDC-137924], for which the “% Inhibition” value is 4.639%.
With `CC(C)[C@H](NC(=O)c1ccc(O)c(-c2ccc(Cl)c(Cl)c2)c1)C(=O)NC1CCCCCC1` [TCMDC-140844], the “% Inhibition” value is on record as 10.04%.
Turning to `COc1ccccc1CCNc1nc(C)cc(N[C@@H](CC(C)C)C(=O)NCc2cccc(F)c2)n1` [TCMDC-134863], the “% Inhibition” value worked out at 80.77%.
Take `O=C(/C=C/c1ccc(Cl)c(Cl)c1)NCCCCCN1CCC(NC(=O)Nc2ccc(Oc3ccccc3)cc2)C1` (stereo not drawn) [TCMDC-139528]: the “% Inhibition” value amounted to -43.31%.
Regarding `CCC1(C)CC(CCNCc2ccccc2O)(c2ccccc2OC)CCO1` (stereo not drawn) [TCMDC-125080], the “% Inhibition” value is on record as 19.87%.
For `O=C(/C=C/c1ccc(Cl)c(Cl)c1)NCCCCCN1CCC(NC(=O)Nc2cccc(Cl)c2)CC1` [TCMDC-135711], the “% Inhibition” value is 59.36%.
Then `COc1cc(OC)cc(-c2nnc(Sc3ccc(C#N)c([N+](=O)[O-])c3)n2C)c1` [TCMDC-135576], with 42.48%.
Regarding `CN(C)CCCc1cc(NC(=O)Nc2cccc(Cl)c2Cl)ccc1I` [TCMDC-139132], the “% Inhibition” value is reported as -49.28%.
On to `Cc1ccc(Nc2nc(C)cc(NC3CC3)n2)cc1` [TCMDC-133469], for which the “% Inhibition” value was 5.355%.
Then `O=C(Nc1ccc(C(=O)Oc2cccc3ccccc23)cc1)N[C@@H](Cc1ccc(O)cc1)C(=O)NC1CCN(Cc2ccc(O)cc2)C1` (stereo partly drawn) [TCMDC-135360], with -40.07%.
With `Cc1cccc2nc(-c3ccc(-c4ccc(CNCCCNS(C)(=O)=O)cc4)s3)[nH]c12.O=C(O)C(F)(F)F` [TCMDC-133085], the “% Inhibition” value turned out to be 13.51%.
As for `CCCCN(CCCC)CCNC(=O)c1cccc(NC(=O)N2CCc3cc(SC)c(C(F)(F)F)cc32)c1` [TCMDC-139012], the “% Inhibition” value is recorded as -13.47%.
Regarding `CCOc1cc2ncnc(Nc3ccc(OCc4ccccc4OC)c(OC)c3)c2cc1OCC` [TCMDC-131912], the “% Inhibition” value was -29.04%.
As to `Cc1ccc2nc(NC#N)[nH]c2c1` [TCMDC-131394], the “% Inhibition” value is reported as 6.156%.
In the case of `O=C(CN1CCC(NCc2cnc(-c3ccc(Cl)cc3)[nH]2)CC1)N1CCc2ccccc21` [TCMDC-138589], the “% Inhibition” value is reported as 28.41%.
The value for `CC(C)(C)c1ccc(NC(=O)N[C@@H]2CCN(c3ccnc4ccccc34)C2)cc1` [TCMDC-141573] was 101%; that for `FC(F)(F)c1cccc(CNC2CCN(CC3CCCCC3)CC2)c1` [TCMDC-141660] was -52.78%.
The value for `CN1CCCC(CN2CCN(Cc3ccc(-c4ccc(-c5nc6ccc(F)cc6[nH]5)s4)cc3)CC2)C1` (stereo not drawn) [TCMDC-133892] was 66.7%; that for `CCN(CC)C(=O)c1cccc(C=Cc2ccc(-c3c(C)[nH]c(C)c(Cl)c3=O)cc2)c1` [TCMDC-135819] was 53.1%; that for `CCOc1c(CNCCCNc2cc(=O)c3ccccc3[nH]2)cc(I)cc1OC` [TCMDC-139847] was -35.79%.
On to `CCN(CC)C(=NCCCCCCN=C(NC(=N)c1ccc(Cl)cc1)N(CC)CC)NC(=N)c1ccc(Cl)cc1` [TCMDC-131806], for which the “% Inhibition” value turned out to be 117.9%.
Then `CC(=O)c1ccc(N2CCN(C(=O)Nc3ccc(Cl)cc3)CC2)cc1` [TCMDC-125821], with -3.219%; and `O=C(Nc1cc(C(F)(F)F)ccc1-n1cncn1)C1(c2ccccc2)CC1` [TCMDC-125454], with 25.16%; and `O=C(Nc1ccc(Cl)cc1)Nc1ccc(-c2cccc(-c3nc4ccccc4[nH]3)c2)cc1` [TCMDC-133187], with -14.37%.
`CN1CCN(CCc2ccc3nc(-c4csc(Cc5cc(Cl)ccc5OCc5ccccc5)n4)[nH]c3c2)CC1` [TCMDC-132171]: the “% Inhibition” value is 95.37%.
The value for `CCN(CC)CCCNc1cc[n+]([O-])c2cc3ccccc3cc12` [TCMDC-124146] was -26.87%; that for `Nc1c2ccccc2nc2ccc(-c3ccccc3)cc12` [TCMDC-132030] was 118.4%.
With `O=C(Nc1ccc2nc(-c3ccc4nc(NC(=O)C5CCCCC5)sc4c3)[nH]c2c1)C1CCCCC1` [TCMDC-125768], the “% Inhibition” value turned out to be -44.12%.
On to `COc1ccccc1C(C)NCC(=O)Nc1cc(C(F)(F)F)ccc1Cl` (stereo not drawn) [TCMDC-125041], for which the “% Inhibition” value is -2.208%.
Consider `CCCCCCN1CCC(NCc2cccc([N+](=O)[O-])c2)CC1` [TCMDC-141205], for which the “% Inhibition” value is reported as 32.34%.
The value for `COc1ccc(-c2cnc3[nH]cc(-c4ccc(CCC(=O)O)cc4)c3c2)cn1` [TCMDC-136240] was 35.75%; that for `O=S(=O)(Nc1cccc(CCN2CCC(N3CCCCC3)CC2)c1)c1cccc(C(F)(F)F)c1` [TCMDC-134086] was 60.6%.
The value for `CCS(=O)(=O)c1ccc(-c2cnc3[nH]cc(-c4ccc(N)cc4)c3c2)cc1` [TCMDC-132582] was 93.29%; that for `COc1ccc2nccc([C@@H](O)CN3CCC(NC(=O)c4ccc(Cl)c([N+](=O)[O-])c4)CC3)c2c1` [TCMDC-141037] was -23.07%; that for `CCc1ccc(CN2CCC(CNC(=O)c3cc(-c4ccccc4F)cs3)C2)cc1` (stereo not drawn) [TCMDC-134431] was 96.16%.
The value for `COc1ccc(CNC(=O)NC2CCN(c3ccnc(Nc4ccc(F)cc4)n3)C2)cc1` (stereo not drawn) [TCMDC-133592] was -44.87%.
In the case of `COc1ccc2nccc([C@@H](O)CN3CCC(NCCNc4ccccn4)CC3)c2c1` [TCMDC-140562], the “% Inhibition” value is 28.84%.
`COc1cc(-n2cnc3cc(-c4ccc(Cl)cc4)sc3c2=O)ccc1OCCN1CCC(c2cccc(NC(C)=O)c2)CC1` [TCMDC-138930]: the “% Inhibition” value is given as 71.5%.
As for `Cc1cc(N)cc2[nH]c(-c3ccc(N)cc3)nc12` [TCMDC-124391], the “% Inhibition” value came out at -6.074%.
Turning to `c1cc(CN2CCCCC2)cc(-c2ccc(-c3nc4ccccc4[nH]3)cc2)c1` [TCMDC-133890], the “% Inhibition” value is on record as -8.246%.
Regarding `COc1ccc(Nc2nccc(N3CCC(NS(=O)(=O)c4ccc(NC(C)=O)cc4)C3)n2)cc1` (stereo not drawn) [TCMDC-133608], the “% Inhibition” value is reported as -25.9%.
Take `CCOc1ccc2nc(C)cc(NN=Cc3cccc(C)n3)c2c1` [TCMDC-142050]: the “% Inhibition” value is reported as 48.92%.
As to `CCCCCCN1CCC(NCc2ccc(C(F)(F)F)cc2)CC1` [TCMDC-141669], the “% Inhibition” value is -50.38%.
Turning to `Cc1ccccc1Cn1c(CN2CCC(C(=O)NC3CC3)CC2)cc2ccccc21` [TCMDC-134259], the “% Inhibition” value was 50.21%.
Take `COc1ccc(-c2onc(C(F)(F)F)c2-c2ccc(Br)cc2)c(O)c1` [TCMDC-125235]: the “% Inhibition” value was determined as 3.062%.
